Measured values published in PubChem BioAssay (NCI).
About 83,000 compounds went through this panel and 20% of them were active in at least one assay; those are over-represented in the sample as a whole.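 Cell lines were cultured in 96-well plates, exposed to a single compound concentration, and assessed for percent growth 48 hours later.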 A number with no mark means an inactive call. Active and inactive are the calls of the source. The calls were made as follows: active = growth percent below 10; inactive = the rest.

Experiments:
Test in all cases: NCI-60 one-dose screen, 48 h (100 = growth as untreated, 0 = no growth, -100 = all killed)
Conditions in all cases: 10 µM unless noted
NCI-H23 lung = test system: NCI-H23 lung
NCI-H226 lung = test system: NCI-H226 lung
NCI-H322M lung = test system: NCI-H322M lung
HOP-62 NSCLC = test system: HOP-62 NSCLC
NCI-H460 lung = test system: NCI-H460 lung
HOP-92 NSCLC = test system: HOP-92 NSCLC
NCI-H522 lung = test system: NCI-H522 lung
A549/ATCC NSCLC = test system: A549/ATCC NSCLC
786-0 renal = test system: 786-0 renal
COLO 205 colon = test system: COLO 205 colon

Compound | growth (NCI-H23 lung) | growth (NCI-H226 lung) | growth (NCI-H322M lung) | growth (HOP-62 NSCLC) | growth (NCI-H460 lung) | growth (HOP-92 NSCLC) | growth (NCI-H522 lung) | growth (A549/ATCC NSCLC) | growth (786-0 renal) | growth (COLO 205 colon)
CN1CCN(c2ccc3c(c2)nc(NNC(=O)c2ncccn2)c2cccn23)CC1 | 4.51% (active) | -22.8% (active) | -7.59% (active) | -19.7% (active) | 3.42% (active) | -14.8% (active) | -7.36% (active) | 12.5% | -96.8% (active) | -85.7% (active)
CCCCCCCCc1ccc(C(=O)Nc2ccc(C)cc2C(=O)O)cc1C | 99.6% | 89.4% | 99.3% | 96.2% | 92.7% | 99% | -0.59% (active) | 85.8% | 104% | 114%
Cc1ccc(-n2c(-c3cc4ccccc4nc3Cl)noc2=O)cc1 | 87.7% | 77.7% | 92.5% | 65.1% | 90.6% | 70.6% | 62.7% | 85.7% | 91.3% | 103%
CCCCNC(=S)Nc1ccc(OCc2nc3ccccc3[nH]2)cc1 | 70% | 102% | 80.7% | 69.5% | 69.7% | 96.2% | 36.2% | 49.7% | 62.3% | 95.6%
O=C(COc1ccc(NC(=O)Nc2ccc(Cl)cc2)cc1)N/N=C/c1ccccc1 | -94.5% (active) | -89.2% (active) | -40.4% (active) | -84.6% (active) | -79.3% (active) | -77.9% (active) | -83.5% (active) | -78.3% (active) | -82% (active) | -66.5% (active)
N#Cc1cnn(C(=O)c2ccccc2Br)c1NC(=O)c1ccc(Br)cc1Cl | 104% | 99.2% | 100% | 97.9% | 105% | 111% | 102% | 93.9% | 95.8% | 102%
CCOC(=O)C1=C(N)N(c2ccccc2)C2=C(C(=O)CC(C)(C)C2)C1c1cccc(Cl)c1Cl (stereo not given) | 69.7% | 40.3% | 77.8% | 40.8% | 61% | -0.828% (active) | 74.9% | 60.6% | 67.7% | 80.6%
O=S(=O)(Nc1cccc(-n2cnc3cc(-c4ccc(O)cc4)ccc32)c1)C1CC1 | 38.5% | 19.3% | 55.3% | 44.1% | 15.8% | 87.9% | 14.4% | 37.7% | 40.1% | 25.8%
CC(=O)Nc1ccc(-c2nc3cc(-c4ccc(O)cc4)ccc3n2C)cc1 | 59.2% | 90.1% | 65.4% | 83.8% | 33.8% | 36.4% | 1.22% (active) | 69.7% | 50.3% | 71.3%
COc1ccc2c(c1)C(=N/N=C(\C)c1ccc(OC)c(S(N)(=O)=O)c1)C(=O)N2 | 94.1% | 89.3% | 94% | 89.1% | 101% | 79% | 84% | 94% | 97.9% | 98.7%
N#Cc1c(-c2cccc(Cl)c2Cl)cc(-c2c[nH]c3ccccc23)[nH]c1=O | 70.2% | 8.48% (active) | 76.5% | 80.1% | 85.6% | -0.53% (active) | 70.2% | 67.2% | 16.9% | 105%
C=C1CC[C@@H]2[C@]3(C)COC(c4ccco4)O[C@@H]3CC[C@@]2(C)[C@@H]1C/C=C1/C(=O)OCC1OC(C)=O (stereo not given in full) | 61.6% | 0.912% (active) | 79.5% | 66.5% | 37.6% | 37.9% | -29.9% (active) | 38.7% | 3.41% (active) | 48.6%
O=C(N=Nc1c(O)[nH]c2ccc([N+](=O)[O-])cc12)c1ccc2nc(-c3ccccc3)[nH]c2c1 | 64.7% | 60.1% | 104% | 100% | 100% | 30.8% | 17.8% | 106% | 91.4% | 28.4%
O=C1c2c(c3c4cc(F)ccc4oc3c3[nH]c4ccc(Br)cc4c23)C(=O)N1O | 7.64% (active) | 61.8% | 79.4% | 19.4% | 5.53% (active) | -39.4% (active) | -18% (active) | 69.2% | 15.5% | 67.9%
Cc1c(C(=O)NNC(=O)c2ccc(Cl)cc2)nnn1-c1ccc(Cl)cc1 | 106% | 95.3% | 89.7% | 97.3% | 104% | 79.1% | 96.9% | 95.2% | 94.2% | 97.2%
C=C1CC[C@@H]2[C@]3(C)COC(c4cn(-c5ccccc5)nc4-c4ccccc4)O[C@@H]3CC[C@@]2(C)[C@@H]1C/C=C1/C(=O)OC[C@H]1O (stereo not given in full) | -84.7% (active) | -90.4% (active) | 29.1% | -68.1% (active) | -75.9% (active) | -88.1% (active) | -88.1% (active) | -22.2% (active) | -61.3% (active) | -90.9% (active)
COc1ccc2nc(Nc3cccc(NC(=O)c4ccc(CN5CCCN(C)CC5)c(C(F)(F)F)c4)c3)ccc2c1 | -71.9% (active) | -39.8% (active) | -86.4% (active) | -47.3% (active) | 8.75% (active) | -53.1% (active) | -50.7% (active) | -24.8% (active) | -73.4% (active) | -31.7% (active)
COc1cc(-c2ccc(/C=N/NC(=O)c3[nH]c4ccc(Br)cc4c3-c3ccccc3)o2)cc(OC)c1OC | 53.9% | 49.6% | 81.2% | 62.6% | 62.8% | 61.7% | 82.8% | 71.6% | 67.2% | 94.7%
O=C(COc1ccc(NC(=O)Nc2ccc(Cl)c(Cl)c2)cc1)N=Nc1c(O)[nH]c2ccc(Br)cc12 | -10.7% (active) | -58.1% (active) | -15.4% (active) | -71.3% (active) | 7.45% (active) | -43.5% (active) | -64.7% (active) | -45.8% (active) | -70.3% (active) | -57% (active)
CC(=O)Nc1ccc(-n2cnc3cc(-c4ccc(O)cc4)ccc32)cc1C(F)(F)F | 21.4% | 44.8% | 41.1% | 34.4% | 9.22% (active) | 44.8% | -33.8% (active) | 19.4% | 20.3% | 43.8%
O=C1NC(=O)/C(=C/c2ccccc2OCc2cc3ccccc3nc2Cl)S1 | 68.8% | 75.4% | 79.4% | 33.6% | 91.9% | 56.8% | 79.1% | 76.9% | 78.2% | 117%
C/C(=N\N=C1/C(=O)Nc2ccc(Cl)cc21)c1ccc2c(c1)Nc1ccccc1S2 | -28.2% (active) | 31.3% | 28.3% | 19.3% | -21.9% (active) | -10.5% (active) | -34% (active) | -6.39% (active) | -70% (active) | -41.7% (active)
CC(=O)OC[C@@]1(C)C2CC[C@]3(C)C(CC=C4C5CC(C)(C)CC[C@]5(C(=O)Nc5cccc(C)c5)CC[C@]43C)[C@@]2(C)C[C@@H](OC(C)=O)[C@@H]1OC(C)=O (stereo not given in full) | 45% | 39% | 65.9% | 40.4% | 12.7% | 50.8% | 40.3% | 40.7% | 53.4% | 45.7%
CN(C)c1ccnc(CNCCSC2(c3ccccc3)c3ccccc3C=Cc3ccccc32)c1 | -30.6% (active) | 16.7% | 29.1% | 9.26% (active) | -87.4% (active) | -17.2% (active) | -73.6% (active) | 0.815% (active) | -46.8% (active) | -84.7% (active)
